56 molecules from PubChem BioAssay AID588689 (Southern Research Specialized Biocontainment Screening …, 2011) can be followed below.

One may read the inhibition as the change of the read-out against control, counted positive when it falls.

The whole screen tested about 340,000 compounds, of which about 1,000 (0.29%) were called active. Cut-off read from the data, not from the text of the source: inconclusive = inhibition above about 29% without an active follow-up result; inactive = below that. The list is a sample of the results. Measured potencies and affinities stand elsewhere.

In the experiment the target is Genome polyprotein (Dengue virus type 2 (strain 16681-PDK53)) (UniProt P29991). The experiment can be described thus: Dengue-2 NS5 methyltransferase inhibitors, primary screen, biochemical, confirmation dose response (AID 588689). To be noted: Dengue-2 NS5 methyltransferase capping enzyme assay, at 25 µM, stronger effect = higher value.
The mark [1] stands for this setting: measured here: pilot screen replicate inhibition.

For the molecule `CCOC(=O)C1=C(C)N=c2s/c(=C\c3ccc(OCC(=O)O)c(OC)c3)c(=O)n2C1c1ccc(OC)cc1` (stereo not drawn), the inhibition was -8.46% (inactive). On the same count and under the same terms, with `CCOC(=O)C1=C(C)N=c2s/c(=C3/C(=O)Nc4ccccc43)c(=O)n2C1c1ccc(C)cc1` (stereo not drawn) the figure was 22.8% (inactive). On the same count and under the same terms, with `O=C1CCC/C(=N\NC(=O)COc2ccc(Cl)cc2)C1` the figure was 3.18% (inactive). Still for that read-out and setting: the result for `O=C(NN=C1CCCC1)c1ccc(Cl)cc1` reads -2.6% (inactive); that for `O=C(CSc1nccc(=O)[nH]1)Nc1ccc(S(=O)(=O)N2CCOCC2)cc1`, 0% (inactive). For `Cc1ccc(CNC(=O)CCn2ccc3cc(S(=O)(=O)N4CCCC4)ccc32)cc1`, the inhibition is -4.92% (inactive). Regarding `Cc1onc(-c2ccccc2)c1C(=O)OCC(=O)Nc1ccccc1`, the inhibition was 8.65% (inactive).

Regarding `O=C(Nc1ccccc1Cl)c1ccccc1`, the inhibition is 1.49% (inactive). Turning to `O=C1C=C(Nc2ccccc2)C(=O)c2ccccc21`, the inhibition is -2.9% (inactive). Still for that read-out and setting: the result for `CC(=O)Nc1ccc(NC2=CC(=O)c3ccccc3C2=O)cc1` reads -5.82% (inactive); that for `O=C(NC1=C(Nc2ccc(Cl)cc2)C(=O)c2ccccc2C1=O)c1ccccc1`, -1.83% (inactive); that for `O=C(Nc1cccc(Cl)c1)C1C2C=CC3(O2)C1C(=O)N(CCCN1CCCCC1)C3C(=O)NC1CCCCC1` (stereo not drawn), -16% (inactive). For the molecule `Cc1ccc(OCCCc2c(C)n[nH]c2C)cc1`, the inhibition is -5.36% (inactive).

On to `CCCC1CC(CSc2ncn[nH]2)OC1=O` (stereo not drawn), for which the inhibition is -12.3% (inactive). On the same count and under the same terms, the result for `Cc1ccc(S(=O)(=O)N(CC(=O)N2CCOCC2)c2ccc(Br)cc2)cc1` reads -8.01% (inactive); that for `Cc1ccc2ccc(S(=O)(=O)NCc3ccccn3)cc2c1`, -1.67% (inactive); that for `COc1cccc(CNC(=O)c2ccc(CS(=O)Cc3ccc(C)cc3)o2)c1` (stereo not drawn), -4.44% (inactive). Regarding `O=C(Nc1ccc(S(=O)(=O)NCc2ccco2)cc1)c1cccc(F)c1`, the inhibition was -4.85% (inactive). Same read-out and setting: with `COc1ccc(C2CC(c3ccccc3)=NN2c2ccc(N)cc2)cc1` (stereo not drawn) the figure was -12.8% (inactive); with `COc1ccc(C2CC(c3ccccc3)=NN2c2ccc(C(N)=O)cc2)cc1` (stereo not drawn), -4.66% (inactive); with `N#C/C(=C\c1cccc(Oc2ccc(C(F)(F)F)cc2[N+](=O)[O-])c1)c1nc2ccccc2[nH]1`, -4.47% (inactive). Regarding `CCN(CC)C(=O)c1ccc(NS(=O)(=O)c2ccc(/C=C/C(=O)O)cc2)cc1`, the inhibition is 2.19% (inactive). Still for that read-out and setting: the result for `CC1=C/C(=C(/c2ccc(O)c(C)c2)c2ccccc2S(=O)(=O)O)C=CC1=O` reads -1.1% (inactive). Same read-out and setting: the result for `Cc1cc(C(=O)CS(=O)(=O)c2ccccc2)cc(C)c1O` reads -11.8% (inactive); that for `CC1=CC(=O)C=C/C1=C(/c1ccc(O)cc1C)c1ccccc1S(=O)(=O)O`, -1.47% (inactive). With `CC1=C/C(=C(\c2ccc(O)c(C)c2)c2ccccc2S(=O)(=O)O)C=CC1=O`, the inhibition was 0.65% (inactive). The inhibition under setting [1] worked out at 3.04%. Regarding `O=C(NC(=O)c1ccccc1)OCCN1C(=O)c2ccccc2C1=O`, the inhibition is -5.92% (inactive). On the same count and under the same terms, with `Cc1cc(S(=O)(=O)N2CCOCC2)ccc1OCC(=O)Nc1ccccc1C(F)(F)F` the figure was -3.32% (inactive); with `OCCNc1c2ccccc2nc2ccccc12`, -2.34% (inactive); with `OCCNc1nc2ccccc2nc1NCCO`, 15.3% (inactive).

Turning to `CC#CCCc1nc2ccccc2c(=O)n1N`, the inhibition was -9.73% (inactive).

Consider `COCCCNC(=O)CCc1nc(-c2ccccc2Cl)no1`, for which the inhibition was -2.35% (inactive). Turning to `O=C(O)COc1ccc(/C=N/NC(=O)c2cn(-c3ccccc3)nc2-c2ccccc2)cc1`, the inhibition was 5.65% (inactive). Still for that read-out and setting: with `CC(C)N1C(=O)CCN(C=O)c2ccccc21` the figure was -9.31% (inactive). The same measure, in the same setting: the result for `COC(=O)c1sc(N2C(=O)C(O)=C(C(=O)c3ccc(C)o3)C2c2ccc(F)cc2)nc1C` (stereo not drawn) reads -6.35% (inactive).

With `CCOC(=O)c1sc(N2C(=O)C(O)=C(C(=O)c3ccco3)C2c2cccc([N+](=O)[O-])c2)nc1C` (stereo not drawn), the inhibition was -0.32% (inactive).

Take `CCOC(=O)c1sc(N2C(=O)C(O)=C(C(=O)c3ccco3)C2c2ccco2)nc1C` (stereo not drawn): the inhibition was -2.93% (inactive). For `CCOc1ccc(C2C(C(=O)c3ccc(C)o3)=C(O)C(=O)N2c2nc(C)c(C(=O)OC)s2)cc1` (stereo not drawn), the inhibition is 10.7% (inactive).

Consider `COc1ccc(CC(=O)Nc2sc3c(c2C(N)=O)CCCC3)cc1`, for which the inhibition is -5.87% (inactive).

In the case of `CCC(C)(C)NC(=O)Cn1c(-c2ccccc2)cc(C(C)=O)c1C`, the inhibition was 1.78% (inactive). Still for that read-out and setting: the result for `O=C(CCN1N=C(c2ccccc2)CCC1=O)NCC1CCCO1` (stereo not drawn) reads 6.81% (inactive); that for `Cc1nn(-c2ccc3ccccc3c2)c(=O)c2ccccc12`, -4.49% (inactive); that for `CSc1nnc(-c2ccccc2N=Cc2c(C)[nH]n(-c3ccccc3)c2=O)c(=O)[nH]1`, 11.5% (inactive).

Take `Cc1cc(C)c2nc(N3C(=O)C(O)=C(C(=O)c4ccco4)C3c3ccco3)sc2c1` (stereo not drawn): the inhibition is 1.47% (inactive).

For `Cc1ccc2nc(N3C(=O)C(O)=C(C(=O)c4ccco4)C3c3ccc(C)o3)sc2c1` (stereo not drawn), the inhibition is -8.15% (inactive).

For `Cc1ccc2nc(N3C(=O)C(O)=C(C(=O)c4ccc(C)o4)C3c3cccc(O)c3)sc2c1` (stereo not drawn), the inhibition is 0.73% (inactive). On the same count and under the same terms, the result for `Cc1ccc2nc(N3C(=O)C(O)=C(C(=O)c4ccco4)C3c3ccc(O)cc3)sc2c1` (stereo not drawn) reads 3.66% (inactive); that for `Cc1nn(CCCC(=O)NCc2ccccc2)c(C)c1[N+](=O)[O-]`, -1.91% (inactive). Consider `CCCn1c(N)c(N(CCOC)C(=O)c2ccc([N+](=O)[O-])c(C)c2)c(=O)[nH]c1=O`, for which the inhibition was -3.56% (inactive). Turning to `COc1ccc(S(=O)(=O)N2CCN(C(=O)Cc3cccs3)CC2)cc1`, the inhibition was -2.65% (inactive). The same measure, in the same setting: with `CC(C)c1nc2ccc(NC(=O)C3CCCCC3)cc2[nH]1` the figure was 4.05% (inactive); with `O=C(C1=C(O)C(=O)N(CCN2CCOCC2)C1c1ccco1)c1cc2ccccc2o1` (stereo not drawn), -8.02% (inactive); with `CC(/C=N/n1c(-c2ccco2)n[nH]c1=S)=C\c1ccccc1`, 1.83% (inactive). For `CC(=C/c1ccccc1)/C=N/n1c(-c2ccco2)n[nH]c1=S`, the inhibition was -1.88% (inactive). The inhibition under setting [1] was determined as 2.73%. With `O=C(Nc1ccccc1C(=O)O)c1ccc2c(c1)C(=O)N(c1cccc([N+](=O)[O-])c1)C2=O`, the inhibition is 17.6% (inactive). Consider `Cc1ccc(C(=O)O)cc1NC(=O)c1ccc2c(c1)C(=O)N(c1ccc([N+](=O)[O-])cc1)C2=O`, for which the inhibition was -4.57% (inactive).
